# Measurements reported in PubChem BioAssay (EPA / NIEHS).
# Records with an inconclusive call do not appear. Active and inactive are the calls of the source. The calls were made as follows: active = hit-call score of the fitted dose curve at least 0.9, where 1 is the maximum; inconclusive = response in the unintended direction; inactive = score below 0.9.
# Read-out: xenobiotic metabolism (CYP1A2), CYP1A2 (gene 1544)
# Assay: CLD_CYP1A2_24hr: CellzDirect (CLD) Gene Expression Assay for xenobiotic metabolism (CYP1A2) at 24 hours (AID 2283683)
# Procedure: CLD_24hr is a cell-based, multiplexed-readout assay that uses hepatocyte, a human liver primary cell, with measurements taken at 24 hours after chemical dosing in a 96-well plate.CLD_CYP1A2_24hr is one of 16 assay component(s) measured or calculated from the CLD_24hr assay. It is designed to make measurements of mRNA induction, a form of inducible reporter, as detected with chemiluminescence signals by Quantitative Nuclease Protection Assay (qNPA) technology.Data from the assay component CLD_CYP1A2_24hr was analyzed at the endpoint, CLD_CYP1A2_24hr, in the positive analysis fitting direction relative to DMSO as the negative control and baseline of activity. Using a type of inducible reporter, gain-of-signal activity can be used to understand changes in the reporter gene as they relate to the gene CYP1A2. Furthermore, this assay endpoint can be referred to as a primary readout. To generalize the intended target to other relatable targets, this assay endpoint is annotated to the cyp intended target family, where subfamily is xenobiotic metabolism.
# Human hepatocyte cultures were treated daily for two consecutive days with fresh dosing solutions containing appropriate concentrations of the 320 ToxCast chemicals (chemical identities were blinded to CellzDirect and other ToxCast collaborators), vehicle control (0.2% DMSO), and positive control inducers as summarized in Table 1. Due to the large number of treatment groups and chemicals examined, the ToxCast chemicals were divided into two groups (spanning two independent cultures of hepatocytes from separate donor preparations (Hu778: ToxCast plates 1 and 2; Hu776: ToxCast plates 3 and 4). Each preparation of human hepatocyte cultures was treated with respective vehicle control, medium only control, set of six positive controls/reference chemicals for the five hepatic receptor pathways, and a subset of eight of the ToxCast chemicals (indoxacarb, pyrithiobac-sodium, norflurazon, cyhalofop-butyl, methomyl, thiram, acetochlor, and propiconazole). These replicate data, coupled with internal replicates designed within the blinded ToxCast chemical library, provided additional data to evaluate interindividual differences between hepatocyte preparations and their potential impact on chemical profiles.Cell morphology and integrity were evaluated using phase-contrast microscopy as an indicator of hepatocyte cell health (Tyson & Green, 1987). Cultures for each treatment group (i.e., media, vehicle [0.2% DMSO], positive control inducers [multiple concentrations], and the ToxCast chemicals [multiple concentrations]) were observed and cell morphology was assessed relative to vehicle control cultures at each harvest time point (0, 6, 24, or 48 h). […] Images were evaluated at the conclusion of the study to assess changes in cell integrity and account for the effects of chemical exposure on uncharacteristic changes in concentration-dependent gene expression profiles. The results from these determinations of apparent cytotoxicity were annotated (yes/no) alongside the corresponding qNPA data for reference.At the conclusion of each treatment period, hepatocyte cultures (96-well) were washed with 1 volume of HBSS, lysed by addition of 25 ul ArrayPlate lysis buffer (HTG, Tucson, AZ), and 70 ul/well of Denaturation Oil, denatured by incubation at 95C for 10 min, and frozen at approximately -70C until analysis by nuclease protection assay (qNPA) (Roberts et al., 2007). For qNPA analysis, cell lysates were thawed at 50C for approximately 30 min, qNPA probes were added, and samples were incubated at 95C for 10 min to begin the detection process by denaturing the target RNA, dissociating the duplexes and secondary structure hybridization. At the conclusion of the hybridization period, S1 nuclease reagent was added to each sample to digest all nonprotected nucleotides at 50C for 60-90 min. […]
SMILES,outcome,AC50
C#CCOC(=O)[C@@H](C)Oc1ccc(Oc2ncc(Cl)cc2F)cc1,inactive,
CCCN(CCC)C(=O)SCC,inactive,
COC(=O)c1ccc(CNS(C)(=O)=O)cc1S(=O)(=O)NC(=O)Nc1nc(OC)cc(OC)n1,inactive,
CC(C)(C)[C@@H](O)[C@@H](Cc1ccc(Cl)cc1)n1cncn1,inactive,
CCC(C)OC(=O)N1CCCCC1CCO (stereo not given),inactive,
CCCCC(CC)COC(=O)c1ccccc1C(=O)O (stereo not given),inactive,
CCSC(=O)N(CC(C)C)CC(C)C,inactive,
CC1(C)C(C=C(Cl)Cl)C1C(=O)OCc1cccc(Oc2ccccc2)c1 (stereo not given),inactive,
CSC(=O)c1cccc2nnsc12,,20 µM (active)
O=C(O)C1(C(=O)Nc2ccc(Cl)cc2Cl)CC1,,20 µM (active)
CCOC(=O)C(C)Oc1ccc(Oc2cnc3cc(Cl)ccc3n2)cc1 (stereo not given),inactive,
COC(=O)c1ccccc1C(=O)O,inactive,
N#CSCSc1nc2ccccc2s1,,7.18 µM (active)
OB(O)O,inactive,
O=C(Nc1ccc([N+](=O)[O-])cc1Cl)c1cc(Cl)ccc1O,,3.97 µM (active)
CCCN(CCC)c1c([N+](=O)[O-])cc(C(F)(F)F)c(N)c1[N+](=O)[O-],,2.34 µM (active)
CCN(Cc1c(F)cccc1Cl)c1c([N+](=O)[O-])cc(C(F)(F)F)cc1[N+](=O)[O-],,0.418 µM (active)
CCOC(=O)C(C)Oc1ccc(Oc2nc3ccc(Cl)cc3o2)cc1 (stereo not given),inactive,
CCN(CC)C(=O)c1cccc(C)c1,inactive,
CCNc1nc(N)nc(Cl)n1,inactive,

SMILES,outcome,AC50
CN(C)C(=O)Nc1ccc(Cl)c(Cl)c1,,4.42 µM (active)
Oc1ccc(C(c2ccc(O)cc2)C(Cl)(Cl)Cl)cc1,inactive,
S=C(S)NCCNC(=S)S.[Mn+2].[S-]C([S-])=NCCN=C([S-])[S-].[Zn+2],inactive,
COC(=O)c1c(Cl)nn(C)c1S(=O)(=O)NC(=O)Nc1nc(OC)cc(OC)n1,,0.797 µM (active)
c1ccc(Nc2ccccc2)cc1,,6.41 µM (active)
c1ccc2[nH]c(-c3cscn3)nc2c1,,0.345 µM (active)
CCOC(=O)[C@H](C)Oc1ccc(Oc2nc3ccc(Cl)cc3o2)cc1,inactive,
COC(=O)c1ccc(I)cc1S(=O)(=O)NC(=O)Nc1nc(C)nc(OC)n1,inactive,
COc1c(Cl)ccc(Cl)c1C(=O)O,inactive,
COC(=O)c1cccc(C)c1S(=O)(=O)NC(=O)Nc1nc(OCC(F)(F)F)nc(N(C)C)n1,,6.03 µM (active)
CCCCCOC(=O)COc1cc(N2C(=O)C3=C(CCCC3)C2=O)c(F)cc1Cl,inactive,
CCCCCCC(C)OC(=O)COc1nc(F)c(Cl)c(N)c1Cl (stereo not given),inactive,
CCOC(=O)NCCOc1ccc(Oc2ccccc2)cc1,inactive,
COc1nc(C)nc(NC(=O)NS(=O)(=O)c2ccccc2OCCCl)n1,inactive,
CCCCOC(=O)[C@@H](C)Oc1ccc(Oc2ccc(C(F)(F)F)cn2)cc1,,20 µM (active)
S=C([S-])NCCNC(=S)[S-].[Mn+2],inactive,
CCCCOCCOCCOCc1cc2c(cc1CCC)OCO2,,0.858 µM (active)
Cc1nn(C)c(Oc2ccccc2)c1C=NOCc1ccc(C(=O)OC(C)(C)C)cc1,,37.4 µM (active)
CCCCC(CC)CN1C(=O)C2C3C=CC(C3)C2C1=O (stereo not given),,7.81 µM (active)
COC(=O)c1ccccc1S(=O)(=O)NC(=O)Nc1nc(OC(F)F)cc(OC(F)F)n1,,0.233 µM (active)
